These results are taken from PubChem BioAssay (EPA / NIEHS).

Assay [1] in a line: BSK_4H_Eotaxin3: BioMAP Diversity Plus: 4H Assay for Eotaxin 3 Biomarker Activity (AID 2283000).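 For outcome: CCL26 protein level quantified by ELISA in parallel with SRB cytotoxicity check.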 Particulars: primary human endothelial cells (HUVEC); actives raise or lower the signal. The essentials:
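Chemicals were added to human umbilical vein endothelium cultures, and Eotaxin-3 was quantified by ELISA at 24 h. Values were derived by bidirectional fitting with DMSO serving as negative control and activity baseline.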

Assay [2] has as its target human Peroxisome Proliferator-activated Receptor delta (PPARd), PPARD (gene 5467) (UniProt Q03181). The assay can be described thus: ATG_PPARd_TRANS: Attagene TRANS-FACTORIAL HepG2 Assay for human Peroxisome Proliferator-activated Receptor delta (PPARd) (AID 2283002; active = hit-call score of the fitted dose curve at least 0.9, where 1 is the maximum). In outline:
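Fluorescence from capillary electrophoresis of labelled RT-PCR reporter fragments gives the signal; DMSO sets baseline. Cells: HepG2 transiently carrying GAL4-UAS reporter units plus chimeric nuclear receptor-Gal4 proteins, exposed to chemicals for 24 h.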

Read-out in assay [3]: Intercellular Adhesion Molecule 1 (ICAM1), ICAM1 (gene 3383)
The assay can be described thus: BSK_3C_ICAM1: BioMAP Diversity Plus: 3C Assay for Intercellular Adhesion Molecule 1 (ICAM1) Biomarker Activity (AID 2283003). Particulars: primary human endothelial cells (HUVEC); actives raise or lower the signal. In outline:
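Primary human umbilical vein endothelial cells in the BioMAP 3C system were exposed to chemicals for 24 h, then ICAM-1 was quantified by ELISA. Activity was fitted bidirectionally against the DMSO negative control baseline.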

Assay [4] deals with human Retinoic Acid Receptor beta (RARb), RARB (gene 5915) (UniProt P10826). The assay can be described thus: ATG_RARb_TRANS: Attagene TRANS-FACTORIAL HepG2 Assay for human Retinoic Acid Receptor beta (AID 2283004; active = hit-call score of the fitted dose curve at least 0.9, where 1 is the maximum). The essentials:
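Transient transfection of HepG2 with multiple reporter units → chemical dosing, 24 h → total RNA isolation → RT with oligo(dT) → reporter-specific PCR, 6-FAM primer extension, HpaI digest → capillary electrophoresis. Positive direction vs DMSO control.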

The nature of assay [5]: BSK_3C_Proliferation: Cell Proliferation Assessment in the BioMAP Diversity Plus: 3C Assay (AID 2283006).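 For AC50: potency may reflect either rise or fall in cell number versus DMSO.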 Particulars: primary human endothelial cells (HUVEC). The essentials: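 Human umbilical vein endothelial cells were grown sub-confluent and exposed to chemical for 48 h, then fixed with 10% TCA and stained with 0.1% sulforhodamine B; absorbance at 560 nm gave relative cell number, fitted bidirectionally against DMSO baseline.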

Assay [6] deals with Peroxisome proliferator-activated receptor gamma (Homo sapiens) (UniProt P37231). The assay can be described thus: ATG_PPARg_TRANS: Attagene TRANS-FACTORIAL HepG2 Assay for human Peroxisome Proliferator-activated Receptor-gamma (PPARg) (AID 2283007; active = hit-call score of the fitted dose curve at least 0.9, where 1 is the maximum). In outline:
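Chimeric NR-Gal4 transactivation is measured in transiently transfected HepG2 cells by reporter mRNA induction at 24 h. Detection uses RT-PCR with fluorescent labelling and capillary electrophoresis; DMSO defines baseline.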

Assay [7] concerns the target Nuclear receptor subfamily 1 group I member 2 (Homo sapiens) (UniProt O75469). The assay can be described thus: ATG_PXR_TRANS: Attagene TRANS-FACTORIAL HepG2 Assay for human Pregnane X Receptor (PXR) (AID 2283008; active = hit-call score of the fitted dose curve at least 0.9, where 1 is the maximum). In outline:
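HepG2 cells transiently transfected with GAL4-UAS reporter units and PXR-Gal4 chimera, exposed 24 h. Reporter mRNA quantified by RT-PCR, fluorescent labelling, HpaI digestion and capillary electrophoresis; gain of signal vs DMSO.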

For assay [8], the target named is human Retinoic Acid Receptor gamma (RARg), RARG (gene 5916) (UniProt P13631). The assay can be described thus: ATG_RARg_TRANS: Attagene TRANS-FACTORIAL HepG2 Assay for human Retinoic Acid Receptor gamma (RARg) (AID 2283009; active = hit-call score of the fitted dose curve at least 0.9, where 1 is the maximum). In outline:
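HepG2 cells transiently transfected with multiplexed reporter units expressing chimeric RARg-GAL4 and GAL4-UAS-driven reporters; 24 h compound exposure. Reporter mRNA quantified by RT-PCR with fluorescent labelling and capillary electrophoresis; gain-of-signal fitted relative to DMSO baseline.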

Assay [9] has as its target Retinoic acid receptor RXR-alpha (Homo sapiens) (UniProt P19793). The assay can be described thus: ATG_RXRa_TRANS: Attagene TRANS-FACTORIAL HepG2 Assay for human Retinoid X Receptor alpha (RXRa) (AID 2283012; active = hit-call score of the fitted dose curve at least 0.9, where 1 is the maximum). In outline: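 HepG2 cells transiently transfected with multiplexed GAL4-UAS reporter units and chimeric NR-GAL4 fusions, dosed 24 h. Reporter mRNA measured by RT-PCR, FAM labelling, HpaI digestion and capillary electrophoresis; gain-of-signal fitted relative to DMSO baseline.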

The target of assay [10] is human Thyroid Receptor alpha (THRa1), THRA (gene 7067) (UniProt P10827). The assay can be described thus: ATG_THRa1_TRANS: Attagene TRANS-FACTORIAL HepG2 Assay for human Thyroid Receptor alpha (THRa1) (AID 2283014; active = hit-call score of the fitted dose curve at least 0.9, where 1 is the maximum). In outline: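 Reporter transcript induction, read by capillary electrophoresis of 6-FAM-labelled RT-PCR products, reflects activity of a transfected THRa1-Gal4 fusion in HepG2 liver cells. Cells were dosed for 24 h; activity was fitted in the positive direction against DMSO.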

Read-out in assay [11]: E-selectin (Homo sapiens) (UniProt P16581)
The assay can be described thus: BSK_3C_Eselectin: BioMAP Diversity Plus: 3C Assay for Eselectin Biomarker Activity (AID 2283015).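 For outcome: cell surface E-selectin protein quantified by ELISA 24 h after dosing.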 Particulars: primary human endothelial cells (HUVEC); actives raise or lower the signal. The essentials: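 ELISA read-out of E-selectin on endothelial monolayers after 24 h chemical treatment. Human umbilical vein primary cells served as the system, with DMSO defining baseline activity for bidirectional fitting.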

Read-out in assay [12]: Interleukin-1 alpha (IL1a), IL1A (gene 3552)
Description: BSK_BE3C_IL1a: BioMAP Diversity Plus: BE3C Assay for Interleukin-1 alpha (IL1a) Biomarker Activity (AID 2283016). Particulars: primary human bronchial epithelial cells; actives raise or lower the signal. In outline:
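Human primary bronchial epithelial cells (BE3C system) were dosed with compound and IL-1a measured by ELISA 24 h later. Activity was fitted bidirectionally against DMSO baseline; cytotoxicity was tracked in parallel cultures by SRB total-protein staining.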

Read-out in assay [13]: Monocyte Chemoattractant Protein-1 (MCP1), CCL2 (gene 6347)
The assay can be described thus: BSK_3C_MCP1: BioMAP Diversity Plus: 3C Assay for Monocyte Chemoattractant Protein-1 (MCP1) Biomarker Activity (AID 2283017). To be noted: primary human endothelial cells (HUVEC); actives raise or lower the signal. The essentials:
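ELISA read-out of MCP-1 from human umbilical vein endothelial cell cultures harvested 24 h post-dosing. Gain or loss of signal was fitted relative to DMSO.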

Read-out in assay [14]: Monocyte Chemoattractant Protein-1 (MCP1), CCL2 (gene 6347)
Description: BSK_4H_MCP1: BioMAP Diversity Plus: 4H Assay for Monocyte Chemoattractant Protein-1 (MCP1) Biomarker Activity (AID 2283018). Particulars: primary human endothelial cells (HUVEC); actives raise or lower the signal. The essentials: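 Human umbilical vein endothelial cells (4H system) dosed with chemical; MCP-1 measured by ELISA 24 h after dosing. Bidirectional curve fitting against DMSO negative control as baseline; parallel SRB total-protein staining tracks overt cytotoxicity.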

Read-out in assay [15]: Human Leukocyte Antigen - DR isotype (HLADR), HLA-DRA (gene 3122)
Description: BSK_3C_HLADR: BioMAP Diversity Plus: 3C Assay for Human Leukocyte Antigen - DR isotype (HLADR) Biomarker Activity (AID 2283019). To be noted: primary human endothelial cells (HUVEC); actives raise or lower the signal. The essentials: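 ELISA readout of surface HLA-DR on human umbilical vein endothelium, taken 24 h after chemical treatment. Gain- and loss-of-signal were both fitted relative to DMSO.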

Assay [16] has as its target human Peroxisome Proliferator-activated Receptor alpha (PPARa), PPARA (gene 5465) (UniProt Q07869). The assay can be described thus: ATG_PPARa_TRANS: Attagene TRANS-FACTORIAL HepG2 Assay for human Peroxisome Proliferator-activated Receptor alpha (PPARa) (AID 2283001; active = hit-call score of the fitted dose curve at least 0.9, where 1 is the maximum;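 for AC50: potency for gain of reporter signal over DMSO so agonist or activator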). The essentials:
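Measures transcriptional activity of an exogenous chimeric PPARa-Gal4 protein in transiently transfected HepG2 cells after 24 h dosing. Reporter mRNA quantified via RT-PCR and capillary electrophoresis; DMSO served as negative control.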

For assay [17], the target named is human Retinoid X Receptor beta (RXRb), RXRB (gene 6257) (UniProt P28702). Description: ATG_RXRb_TRANS: Attagene TRANS-FACTORIAL HepG2 Assay for human Retinoid X Receptor beta (RXRb) (AID 2283013; active = hit-call score of the fitted dose curve at least 0.9, where 1 is the maximum). In outline: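 HepG2 cells transiently transfected with multiplexed reporter units driven by GAL4-UAS and exogenous chimeric NR-Gal4 proteins; treated 24 h. Reporter mRNA measured by RT-PCR, 6-FAM labelling and capillary electrophoresis; gain-of-signal fitted versus DMSO baseline.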

In assay [18] the target is Retinoic acid receptor alpha (Homo sapiens) (UniProt P10276). The assay can be described thus: ATG_RARa_TRANS: Attagene TRANS-FACTORIAL HepG2 Assay for human Retinoic Acid Receptor alpha (RARa) (AID 2283005; active = hit-call score of the fitted dose curve at least 0.9, where 1 is the maximum). The essentials: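 HepG2 transiently transfected with multiplex GAL4-UAS reporter units including a human RARa–GAL4 chimera; 24 h compound exposure. Reporter mRNA quantified by RT-PCR, 6-FAM labeling and capillary electrophoresis; gain of signal versus DMSO.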

The structures appear in SMILES notation. Values joined by “and” are separate entries in the source; they are usually repeats but may differ in a detail not shown here. Identical values can stand only once. Records with an inconclusive call do not appear. Active and inactive are the calls of the source. Rule for the calls, unless noted: active = hit-call score of the fitted dose curve at least 0.9, where 1 is the maximum; inactive = score below 0.9.

Sequence of E-selectin (Homo sapiens) (P16581 whole entry, looked up): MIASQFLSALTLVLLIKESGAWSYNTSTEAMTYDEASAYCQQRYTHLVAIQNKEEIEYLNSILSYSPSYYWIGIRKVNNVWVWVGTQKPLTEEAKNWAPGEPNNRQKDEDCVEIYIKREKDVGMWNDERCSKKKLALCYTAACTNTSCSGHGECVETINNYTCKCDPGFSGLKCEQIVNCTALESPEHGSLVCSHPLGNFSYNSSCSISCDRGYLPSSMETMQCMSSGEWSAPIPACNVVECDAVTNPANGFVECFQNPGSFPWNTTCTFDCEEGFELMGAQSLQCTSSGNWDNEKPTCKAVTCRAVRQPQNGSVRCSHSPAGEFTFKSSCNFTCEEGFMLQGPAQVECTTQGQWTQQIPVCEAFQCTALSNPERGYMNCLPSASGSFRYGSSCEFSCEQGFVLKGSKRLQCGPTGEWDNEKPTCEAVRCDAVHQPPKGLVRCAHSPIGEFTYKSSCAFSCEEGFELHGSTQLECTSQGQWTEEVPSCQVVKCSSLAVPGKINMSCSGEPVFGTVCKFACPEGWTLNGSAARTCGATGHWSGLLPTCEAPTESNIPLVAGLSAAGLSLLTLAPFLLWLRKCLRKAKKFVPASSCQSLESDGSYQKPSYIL
Sequence of human Peroxisome Proliferator-activated Receptor delta (PPARd), PPARD (gene 5467) (Q03181 whole entry, looked up, the tested form may be a part): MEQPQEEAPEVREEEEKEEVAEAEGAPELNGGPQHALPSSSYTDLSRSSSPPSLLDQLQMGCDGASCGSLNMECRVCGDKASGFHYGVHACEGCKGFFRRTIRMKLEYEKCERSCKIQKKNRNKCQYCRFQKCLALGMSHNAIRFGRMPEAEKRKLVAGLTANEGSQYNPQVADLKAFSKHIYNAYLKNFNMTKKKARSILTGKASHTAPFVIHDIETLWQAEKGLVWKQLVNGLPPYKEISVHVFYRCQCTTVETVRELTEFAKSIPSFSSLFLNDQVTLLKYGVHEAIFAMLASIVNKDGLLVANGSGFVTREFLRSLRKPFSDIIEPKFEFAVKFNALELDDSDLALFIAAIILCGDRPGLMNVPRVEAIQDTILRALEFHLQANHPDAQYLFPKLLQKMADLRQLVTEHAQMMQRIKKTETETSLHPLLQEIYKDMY
Sequence of Nuclear receptor subfamily 1 group I member 2 (Homo sapiens) (O75469 whole entry, looked up, the tested form may be a part): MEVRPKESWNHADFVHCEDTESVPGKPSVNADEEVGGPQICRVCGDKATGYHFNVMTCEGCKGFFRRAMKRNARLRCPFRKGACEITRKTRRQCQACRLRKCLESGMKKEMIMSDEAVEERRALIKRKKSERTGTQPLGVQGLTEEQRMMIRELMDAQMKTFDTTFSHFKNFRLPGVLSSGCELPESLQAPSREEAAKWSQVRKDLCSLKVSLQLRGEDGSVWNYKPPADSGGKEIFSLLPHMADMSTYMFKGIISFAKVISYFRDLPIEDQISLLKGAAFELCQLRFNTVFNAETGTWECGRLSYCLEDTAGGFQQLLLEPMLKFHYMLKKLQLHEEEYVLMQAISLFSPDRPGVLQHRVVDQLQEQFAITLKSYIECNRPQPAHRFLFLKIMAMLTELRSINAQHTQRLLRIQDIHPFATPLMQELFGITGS
Sequence of Retinoic acid receptor RXR-alpha (Homo sapiens) (P19793 whole entry, looked up, the tested form may be a part): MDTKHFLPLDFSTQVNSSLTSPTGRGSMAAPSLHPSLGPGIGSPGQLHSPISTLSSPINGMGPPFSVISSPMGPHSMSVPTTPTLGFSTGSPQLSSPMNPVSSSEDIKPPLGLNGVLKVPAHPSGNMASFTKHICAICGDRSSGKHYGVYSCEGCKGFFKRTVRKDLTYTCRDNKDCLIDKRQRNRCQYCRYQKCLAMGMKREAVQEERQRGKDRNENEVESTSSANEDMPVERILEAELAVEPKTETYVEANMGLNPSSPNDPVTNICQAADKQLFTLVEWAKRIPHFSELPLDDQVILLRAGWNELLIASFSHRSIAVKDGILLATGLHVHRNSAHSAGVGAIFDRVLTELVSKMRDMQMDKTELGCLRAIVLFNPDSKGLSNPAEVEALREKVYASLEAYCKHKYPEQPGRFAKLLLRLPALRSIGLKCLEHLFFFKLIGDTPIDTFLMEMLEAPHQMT
Sequence of Peroxisome proliferator-activated receptor gamma (Homo sapiens) (P37231 whole entry, looked up, the tested form may be a part): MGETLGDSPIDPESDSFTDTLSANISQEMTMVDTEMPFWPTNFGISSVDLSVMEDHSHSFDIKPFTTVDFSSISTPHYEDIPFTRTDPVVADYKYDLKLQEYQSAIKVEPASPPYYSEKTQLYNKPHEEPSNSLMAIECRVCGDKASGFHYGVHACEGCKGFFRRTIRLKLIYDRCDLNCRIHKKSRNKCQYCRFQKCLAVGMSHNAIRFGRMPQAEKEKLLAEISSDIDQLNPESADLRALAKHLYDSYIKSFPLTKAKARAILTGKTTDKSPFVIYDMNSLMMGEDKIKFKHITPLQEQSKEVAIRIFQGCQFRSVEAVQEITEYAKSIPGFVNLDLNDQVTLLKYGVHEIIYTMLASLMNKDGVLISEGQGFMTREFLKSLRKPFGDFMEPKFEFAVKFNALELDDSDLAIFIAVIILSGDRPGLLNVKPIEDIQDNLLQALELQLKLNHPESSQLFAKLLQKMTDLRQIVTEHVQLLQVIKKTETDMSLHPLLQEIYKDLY
Sequence of human Thyroid Receptor alpha (THRa1), THRA (gene 7067) (P10827 whole entry, looked up, the tested form may be a part): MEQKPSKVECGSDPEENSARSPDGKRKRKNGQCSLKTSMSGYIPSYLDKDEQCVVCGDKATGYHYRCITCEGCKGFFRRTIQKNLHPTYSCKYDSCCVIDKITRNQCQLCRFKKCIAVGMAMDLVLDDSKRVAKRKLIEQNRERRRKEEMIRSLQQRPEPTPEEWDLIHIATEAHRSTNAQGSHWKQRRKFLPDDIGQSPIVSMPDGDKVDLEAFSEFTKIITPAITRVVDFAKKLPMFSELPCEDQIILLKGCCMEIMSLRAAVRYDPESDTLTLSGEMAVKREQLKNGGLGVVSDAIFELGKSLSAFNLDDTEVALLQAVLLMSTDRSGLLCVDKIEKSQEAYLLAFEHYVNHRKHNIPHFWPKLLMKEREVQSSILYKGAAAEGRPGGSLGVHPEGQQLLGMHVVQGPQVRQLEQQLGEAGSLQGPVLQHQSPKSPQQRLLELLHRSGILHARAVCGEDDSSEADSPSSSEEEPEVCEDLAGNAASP
Sequence of human Retinoic Acid Receptor gamma (RARg), RARG (gene 5916) (P13631 whole entry, looked up, the tested form may be a part): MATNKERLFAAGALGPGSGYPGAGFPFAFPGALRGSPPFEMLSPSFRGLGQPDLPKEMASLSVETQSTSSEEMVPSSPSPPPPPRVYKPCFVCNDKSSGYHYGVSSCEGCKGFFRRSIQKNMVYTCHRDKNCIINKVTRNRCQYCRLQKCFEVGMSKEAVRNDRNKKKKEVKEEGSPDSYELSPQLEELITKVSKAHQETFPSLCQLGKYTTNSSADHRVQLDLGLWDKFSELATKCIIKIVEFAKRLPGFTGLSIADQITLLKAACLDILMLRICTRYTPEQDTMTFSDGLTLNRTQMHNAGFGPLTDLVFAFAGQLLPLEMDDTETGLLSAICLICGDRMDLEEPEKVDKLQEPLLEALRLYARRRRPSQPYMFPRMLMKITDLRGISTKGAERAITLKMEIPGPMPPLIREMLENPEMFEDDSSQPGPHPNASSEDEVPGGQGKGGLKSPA
Sequence of human Peroxisome Proliferator-activated Receptor alpha (PPARa), PPARA (gene 5465) (Q07869 whole entry, looked up, the tested form may be a part): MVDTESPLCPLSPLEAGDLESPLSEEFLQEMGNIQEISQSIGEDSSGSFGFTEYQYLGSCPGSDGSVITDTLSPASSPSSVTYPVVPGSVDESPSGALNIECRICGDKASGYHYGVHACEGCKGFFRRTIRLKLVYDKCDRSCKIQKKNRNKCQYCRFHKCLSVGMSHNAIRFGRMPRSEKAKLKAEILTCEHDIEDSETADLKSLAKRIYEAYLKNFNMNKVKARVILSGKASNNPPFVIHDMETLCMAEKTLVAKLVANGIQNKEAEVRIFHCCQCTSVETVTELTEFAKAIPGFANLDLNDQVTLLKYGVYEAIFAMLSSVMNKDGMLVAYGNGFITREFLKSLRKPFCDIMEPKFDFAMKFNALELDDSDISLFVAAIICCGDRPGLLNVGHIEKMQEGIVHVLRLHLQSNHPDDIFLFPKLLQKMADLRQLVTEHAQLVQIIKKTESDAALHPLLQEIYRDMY
Sequence of human Retinoic Acid Receptor beta (RARb), RARB (gene 5915) (P10826 whole entry, looked up): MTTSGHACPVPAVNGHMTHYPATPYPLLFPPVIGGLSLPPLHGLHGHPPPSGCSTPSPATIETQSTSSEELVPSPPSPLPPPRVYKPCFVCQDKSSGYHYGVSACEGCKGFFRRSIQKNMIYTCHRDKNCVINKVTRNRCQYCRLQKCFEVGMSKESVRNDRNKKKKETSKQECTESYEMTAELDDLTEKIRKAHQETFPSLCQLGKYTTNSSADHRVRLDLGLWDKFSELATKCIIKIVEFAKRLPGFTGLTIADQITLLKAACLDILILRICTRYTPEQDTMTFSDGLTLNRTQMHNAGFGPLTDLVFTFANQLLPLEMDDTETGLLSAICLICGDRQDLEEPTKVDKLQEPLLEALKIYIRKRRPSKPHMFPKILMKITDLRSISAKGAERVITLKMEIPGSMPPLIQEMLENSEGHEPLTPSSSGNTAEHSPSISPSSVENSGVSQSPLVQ
Sequence of human Retinoid X Receptor beta (RXRb), RXRB (gene 6257) (P28702 whole entry, looked up, the tested form may be a part): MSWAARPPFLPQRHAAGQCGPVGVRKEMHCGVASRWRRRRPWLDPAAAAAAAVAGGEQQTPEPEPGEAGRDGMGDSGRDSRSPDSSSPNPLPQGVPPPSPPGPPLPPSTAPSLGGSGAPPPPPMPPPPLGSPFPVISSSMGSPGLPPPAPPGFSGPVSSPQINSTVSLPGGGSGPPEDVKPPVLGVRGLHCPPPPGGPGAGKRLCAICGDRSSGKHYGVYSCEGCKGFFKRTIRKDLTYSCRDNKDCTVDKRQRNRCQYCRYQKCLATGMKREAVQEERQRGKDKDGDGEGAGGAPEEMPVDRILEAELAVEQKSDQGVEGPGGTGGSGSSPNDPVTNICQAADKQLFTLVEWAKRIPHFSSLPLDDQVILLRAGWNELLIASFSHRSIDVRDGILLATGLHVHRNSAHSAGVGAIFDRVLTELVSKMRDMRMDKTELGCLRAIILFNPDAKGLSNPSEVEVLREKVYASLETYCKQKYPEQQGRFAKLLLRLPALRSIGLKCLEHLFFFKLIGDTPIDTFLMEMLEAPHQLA

The term AC50 denotes the concentration at which the activity in the assay is half-maximal. In the case of `CCOC(=O)C1=NN(c2ccc(Cl)cc2Cl)C(C)(C(=O)OCC)C1` (stereo not drawn), the outcome in assay [1], in assay [2], in assay [3], in assay [4], in [5] and in assay [8] was inactive. Moreover, the compound was called inactive in assay [9], in [10], in assay [11], in assay [12], in assay [13] and in [15]. In addition, the AC50 was 87.1 µM (active) in assay [6], 10.1 µM (active) in [7] and 20 µM (active) in [14].
Take `c1ccc(Nc2cccc3ccccc23)cc1`: the AC50 in assay [1] is 32.8 µM (active) and 18 µM (active); in [16], 9.04 µM (active); in assay [5], 27 µM (active) and 30.4 µM (active); in assay [6] it was 18.3 µM (active); in assay [7], 12.6 µM (active); in assay [9], 43.4 µM (active). The AC50 is 11.9 µM (active) in assay [17]; 31.5 µM (active) and 31.6 µM (active) in assay [11]; 23.8 µM (active) and 28.6 µM (active) in [12]; 33.1 µM (active) and 33.6 µM (active) in assay [13]; 26.1 µM (active) and 21.6 µM (active) in [14]; 38.7 µM (active) and 29.6 µM (active) in assay [15]. Moreover, the outcome in [4] and in assay [10] was inactive.
On to `CC/C=C\CCOC(=O)c1ccccc1O`, for which the AC50 in [1] was 20 µM (active); in assay [5], 22.8 µM (active); in assay [6] it was 39.5 µM (active); in assay [11], 32.9 µM (active); in assay [13], 29.7 µM (active); in assay [14], 10.9 µM (active). Besides, the half-maximal activity concentration (AC50) in assay [15] is 33.1 µM (active). For the same compound, the compound was called inactive in [16], in assay [2], in assay [7], in assay [8], in assay [17] and in assay [10]. Also, the result in assay [12] was inactive.
With `Oc1c(Cl)cc(Cl)c(Cl)c1Cl`, the AC50 was 32.5 µM (active) in [1]; 28.3 µM (active) in [3]; 20 µM (active) in assay [5]; 27 µM (active) in assay [6]; 27.7 µM (active) in assay [11]; 29.2 µM (active) in assay [12]. Further, the AC50 in assay [13] was 30.7 µM (active); in [14] it was 27.9 µM (active); in assay [15], 25 µM (active). For the same compound, the call in [2], in assay [18], in assay [7], in assay [8], in assay [9] and in assay [10] was inactive.
